# Assay results reported in PubChem BioAssay AID1159580 (chemical genetic matrix, 2015).
# The campaign covered roughly 5,500 compounds. About 2,000 (36%) were called active. Roughly 18% stayed inconclusive and do not appear here. Cut-off read from the data, not from the text of the source: active = normalized growth mostly below about 0.91 (no sharp cut-off); inconclusive = no clear call, values can overlap the other calls; inactive = mostly above about 0.92. This is one part of the list.
# Test: chemical genetic growth profiling, strain panel (AID 1159580);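 note: tested at 20 µM; growth read once vehicle control cultures reached saturation at 30 °C; 1 = growth at the plate median or of vehicle wells; lower values mean less growth of the strain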
# Details: growth OD
smiles,measurement,setting,value
CCC(Cc1c(I)cc(I)c(N)c1I)C(=O)O (stereo unspecified),normalized growth,"S. cerevisiae deletion strains, locus YKL009W, strain mrt4, stronger effect = lower value",0.974 (inactive)
same,normalized growth,"S. cerevisiae deletion strains, locus YKL068W, stronger effect = lower value",0.986 (inactive)
same,normalized growth,"S. cerevisiae deletion strains, locus YKL085W, strain MDH1 (second series), stronger effect = lower value",0.982 (inactive)
same,normalized growth,"S. cerevisiae deletion strains, locus YKL085W, strain MDH1, stronger effect = lower value",0.982 (inactive)
same,normalized growth,"S. cerevisiae deletion strains, locus YKL160W, strain elf1, stronger effect = lower value",0.961 (inactive)
same,normalized growth,"S. cerevisiae deletion strains, locus YKL190W, strain CNB1, stronger effect = lower value",1 (inactive)
same,normalized growth,"S. cerevisiae deletion strains, locus YKR001C, strain vps1, stronger effect = lower value",0.996 (inactive)
same,normalized growth,"S. cerevisiae deletion strains, locus YKR026C, strain gcn3, stronger effect = lower value",0.946 (inactive)
same,normalized growth,"S. cerevisiae deletion strains, locus YKR091W, strain srl3, stronger effect = lower value",0.941 (inactive)
same,normalized growth,"S. cerevisiae deletion strains, locus YLL001W, strain dnm1, stronger effect = lower value",0.977 (inactive)
same,normalized growth,"S. cerevisiae deletion strains, locus YLL026W, stronger effect = lower value",0.96 (inactive)
same,normalized growth,"S. cerevisiae deletion strains, locus YLL041C, strain sdh2, stronger effect = lower value",0.954 (inactive)
same,normalized growth,"S. cerevisiae deletion strains, locus YLR027C, strain aat2, stronger effect = lower value",0.964 (inactive)
same,normalized growth,"S. cerevisiae deletion strains, locus YLR039C, strain RIC1, stronger effect = lower value",0.933 (inactive)
same,normalized growth,"S. cerevisiae deletion strains, locus YLR058C, strain SHM2, stronger effect = lower value",1 (inactive)
same,normalized growth,"S. cerevisiae deletion strains, locus YLR102C, strain apc9, stronger effect = lower value",0.999 (inactive)
same,normalized growth,"S. cerevisiae deletion strains, locus YLR113W, strain HOG1, stronger effect = lower value",0.127 (active)
same,normalized growth,"S. cerevisiae deletion strains, locus YLR221C, strain rsa3, stronger effect = lower value",0.876 (active)
same,normalized growth,"S. cerevisiae deletion strains, locus YLR258W, strain gsy2, stronger effect = lower value",0.909 (active)
same,normalized growth,"S. cerevisiae deletion strains, locus YLR262C, strain YPT6 (second series), stronger effect = lower value",0.698 (active)
same,normalized growth,"S. cerevisiae deletion strains, locus YLR262C, strain YPT6, stronger effect = lower value",0.936 (inactive)
same,normalized growth,"S. cerevisiae deletion strains, locus YLR268W, strain sec22, stronger effect = lower value",1 (inactive)
same,normalized growth,"S. cerevisiae deletion strains, locus YLR320W, strain mms22, stronger effect = lower value",0.873 (active)
same,normalized growth,"S. cerevisiae deletion strains, locus YLR330W, strain CHS5, stronger effect = lower value",0.999 (inactive)
same,normalized growth,"S. cerevisiae deletion strains, locus YLR342W, strain FKS1 (second series), stronger effect = lower value",1 (inactive)
same,normalized growth,"S. cerevisiae deletion strains, locus YLR342W, strain FKS1, stronger effect = lower value",0.944 (inactive)
same,normalized growth,"S. cerevisiae deletion strains, locus YLR357W, strain rsc2, stronger effect = lower value",1.02 (inactive)
same,normalized growth,"S. cerevisiae deletion strains, locus YLR370C, strain arc18, stronger effect = lower value",0.95 (inactive)
same,normalized growth,"S. cerevisiae deletion strains, locus YLR371W, strain rom2, stronger effect = lower value",1 (inactive)
same,normalized growth,"S. cerevisiae deletion strains, locus YLR384C, strain iki3, stronger effect = lower value",0.954 (inactive)
same,normalized growth,"S. cerevisiae deletion strains, locus YLR418C, strain cdc73, stronger effect = lower value",1.02 (inactive)
same,normalized growth,"S. cerevisiae deletion strains, locus YML016C, strain PPZ1, stronger effect = lower value",0.995 (inactive)
same,normalized growth,"S. cerevisiae deletion strains, locus YML032C, strain rad52, stronger effect = lower value",1.02 (inactive)
same,normalized growth,"S. cerevisiae deletion strains, locus YML120C, strain ndi1, stronger effect = lower value",0.95 (inactive)
same,normalized growth,"S. cerevisiae deletion strains, locus YML124C, strain tub3, stronger effect = lower value",0.992 (inactive)
same,normalized growth,"S. cerevisiae deletion strains, locus YMR058W, strain fet3, stronger effect = lower value",0.944 (inactive)
same,normalized growth,"S. cerevisiae deletion strains, locus YMR078C, strain ctf18, stronger effect = lower value",1 (inactive)
same,normalized growth,"S. cerevisiae deletion strains, locus YMR125W, strain sto1, stronger effect = lower value",0.948 (inactive)
same,normalized growth,"S. cerevisiae deletion strains, locus YMR129W, stronger effect = lower value",0.932 (inactive)
same,normalized growth,"S. cerevisiae deletion strains, locus YMR205C, strain PFK2, stronger effect = lower value",0.906 (inactive)
same,normalized growth,"S. cerevisiae deletion strains, locus YMR223W, strain ubp8, stronger effect = lower value",1.01 (inactive)
same,normalized growth,"S. cerevisiae deletion strains, locus YMR231W, strain pep5, stronger effect = lower value",0.97 (inactive)
same,normalized growth,"S. cerevisiae deletion strains, locus YMR263W, strain SAP30, stronger effect = lower value",0.989 (inactive)
same,normalized growth,"S. cerevisiae deletion strains, locus YMR307W, strain GAS1, stronger effect = lower value",0.963 (inactive)
same,normalized growth,"S. cerevisiae deletion strains, locus YNL067W, strain RPL9B, stronger effect = lower value",1.01 (inactive)
same,normalized growth,"S. cerevisiae deletion strains, locus YNL071W, strain lat1, stronger effect = lower value",0.689 (active)
same,normalized growth,"S. cerevisiae deletion strains, locus YNL128W, strain TEP1, stronger effect = lower value",1.01 (inactive)
same,normalized growth,"S. cerevisiae deletion strains, locus YNL153C, strain GIM3, stronger effect = lower value",1.01 (inactive)
same,normalized growth,"S. cerevisiae deletion strains, locus YNL183C, strain NPR1, stronger effect = lower value",0.0218 (active)
same,normalized growth,"S. cerevisiae deletion strains, locus YNL209W, strain ssb2, stronger effect = lower value",0.966 (inactive)
same,normalized growth,"S. cerevisiae deletion strains, locus YNL233W, strain BNI4, stronger effect = lower value",1.01 (inactive)
same,normalized growth,"S. cerevisiae deletion strains, locus YNL248C, strain rpa49, stronger effect = lower value",0.887 (inactive)
same,normalized growth,"S. cerevisiae deletion strains, locus YNL250W, strain rad50, stronger effect = lower value",0.994 (inactive)
same,normalized growth,"S. cerevisiae deletion strains, locus YNL271C, strain bni1, stronger effect = lower value",0.979 (inactive)
same,normalized growth,"S. cerevisiae deletion strains, locus YNL298W, strain CLA4, stronger effect = lower value",0.981 (inactive)
same,normalized growth,"S. cerevisiae deletion strains, locus YNL307C, strain MCK1, stronger effect = lower value",0.997 (inactive)
same,normalized growth,"S. cerevisiae deletion strains, locus YNL322C, strain KRE1 (second series), stronger effect = lower value",0.932 (inactive)
same,normalized growth,"S. cerevisiae deletion strains, locus YNL322C, strain KRE1, stronger effect = lower value",1 (inactive)
same,normalized growth,"S. cerevisiae deletion strains, locus YNR049C, strain mso1, stronger effect = lower value",0.925 (inactive)
same,normalized growth,"S. cerevisiae deletion strains, locus YNR052C, strain pop2, stronger effect = lower value",0.998 (inactive)
same,normalized growth,"S. cerevisiae deletion strains, locus YOL006C, strain TOP1, stronger effect = lower value",1.01 (inactive)
same,normalized growth,"S. cerevisiae deletion strains, locus YOL012C, strain htz1",1.15 (inactive)
same,normalized growth,"S. cerevisiae deletion strains, locus YOL147C, strain pex11, stronger effect = lower value",0.999 (inactive)
same,normalized growth,"S. cerevisiae deletion strains, locus YOR001W, strain rrp6, stronger effect = lower value",1 (inactive)
same,normalized growth,"S. cerevisiae deletion strains, locus YOR061W, strain CKA2, stronger effect = lower value",0.997 (inactive)
same,normalized growth,"S. cerevisiae deletion strains, locus YOR069W, strain VPS5, stronger effect = lower value",0.999 (inactive)
same,normalized growth,"S. cerevisiae deletion strains, locus YOR070C, strain gyp1, stronger effect = lower value",0.917 (active)
same,normalized growth,"S. cerevisiae deletion strains, locus YOR080W, strain dia2, stronger effect = lower value",0.95 (inactive)
same,normalized growth,"S. cerevisiae deletion strains, locus YOR083W, strain WHI5, stronger effect = lower value",0.949 (inactive)
same,normalized growth,"S. cerevisiae deletion strains, locus YOR106W, strain vam3, stronger effect = lower value",0.943 (inactive)
same,normalized growth,"S. cerevisiae deletion strains, locus YOR136W, strain idh2, stronger effect = lower value",1.02 (inactive)
same,normalized growth,"S. cerevisiae deletion strains, locus YOR144C, strain elg1, stronger effect = lower value",0.985 (inactive)
same,normalized growth,"S. cerevisiae deletion strains, locus YOR184W, strain ser1, stronger effect = lower value",1.01 (inactive)
same,normalized growth,"S. cerevisiae deletion strains, locus YOR231W, strain MKK1, stronger effect = lower value",0.113 (active)
same,normalized growth,"S. cerevisiae deletion strains, locus YOR265W, strain rbl2, stronger effect = lower value",0.951 (inactive)
same,normalized growth,"S. cerevisiae deletion strains, locus YOR270C, strain vph1, stronger effect = lower value",0.784 (inactive)
same,normalized growth,"S. cerevisiae deletion strains, locus YOR290C, strain snf2, stronger effect = lower value",0.92 (inactive)
same,normalized growth,"S. cerevisiae deletion strains, locus YOR316C, strain cot1, stronger effect = lower value",0.999 (inactive)
same,normalized growth,"S. cerevisiae deletion strains, locus YPL051W, strain arl3, stronger effect = lower value",0.925 (inactive)
same,normalized growth,"S. cerevisiae deletion strains, locus YPL055C, strain LGE1, stronger effect = lower value",1.04 (inactive)
same,normalized growth,"S. cerevisiae deletion strains, locus YPL078C, strain atp4, stronger effect = lower value",0.974 (inactive)
same,normalized growth,"S. cerevisiae deletion strains, locus YPL106C, strain sse1, stronger effect = lower value",0.951 (inactive)
same,normalized growth,"S. cerevisiae deletion strains, locus YPL240C, strain hsp82, stronger effect = lower value",0.939 (inactive)
same,normalized growth,"S. cerevisiae deletion strains, locus YPL241C, strain CIN2, stronger effect = lower value",0.975 (inactive)
same,normalized growth,"S. cerevisiae deletion strains, locus YPL256C, strain CLN2, stronger effect = lower value",0.126 (active)
same,normalized growth,"S. cerevisiae deletion strains, locus YPR119W, strain clb2, stronger effect = lower value",0.988 (inactive)
same,normalized growth,"S. cerevisiae deletion strains, locus YPR141C, strain kar3, stronger effect = lower value",0.988 (inactive)
same,normalized growth,"S. cerevisiae deletion strains, locus YPR163C, strain tif3, stronger effect = lower value",1.01 (inactive)
same,normalized growth,"S. cerevisiae deletion strains, locus YPR167C, strain met16, stronger effect = lower value",1 (inactive)
same,normalized growth,"S. cerevisiae deletion strains, strain wtn01, stronger effect = lower value",1 (inactive)
same,normalized growth,"S. cerevisiae strains, strain wild type, stronger effect = lower value",0.999 (inactive)
